# KKLEB tox = CF airway cell cytotoxicity counter-screen; KKLEB CF airway cells viability, ATPlite luminescence, overnight; active compounds read low; cells stimulated with P. aeruginosa culture filtrate; activity change (cytotoxicity), % at 5 µM; 360,000 compounds, 0.36% hits; AID 602141;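 active means corrected activity change at or below -50% at 5 µM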
# Peg3 prom inh-1 = reduces Peg3 promoter-driven luciferase expression in HeLa; HeLa PEG-Prom luciferase reporter, luminescence, overnight; inhibition, % at 20 µM; 360,000 compounds, 1.7% hits; AID 588405;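 active means inhibition of at least 50% at 20 µM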
# TROY NFkB inh = inhibitors of TROY-dependent NF-kB signaling; 360,000 compounds, 0.98% hits; inhibition, % at 10 µM; Q293 LMP1-TROYcd NF-kB luciferase reporter, 4 h;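 active means compounds whose plate-normalised and pattern-corrected inhibition of the luciferase reporter signal at the single screening dose is 50% or more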
# TWEAK Fn14 block = inhibitors of TWEAK-Fn14 interaction signaling; TWEAK-stimulated Fn14 reporter cells, luciferase luminescence, 8 h; inhibition, % at 10 µM; 360,000 compounds, 2% hits; AID 1159606; in the data active means inhibition above about 50%
# CF NFkB inh = blocks PAF-induced NF-kB reporter in cystic fibrosis cells | KKLEB NF-kB-GFP reporter, GFP fluorescence overnight | inhibition, % at 5 µM | 360,000 compounds, 0.86% hits | AID 588850;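 active means at least 50% inhibition at 5 µM, scaled per plate between neutral and stimulator controls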;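 further: PAF is a Pseudomonas aeruginosa culture filtrate used as stimulus; plate controls were PAF-stimulated DMSO wells for no effect and unstimulated DMSO wells for full effect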
# HIF-2a block = blocks HIF-2a reporter activity; AID 624352; 360,000 compounds, 0.72% hits; inhibition, % at 18.8 µM; 786-0 RCC cells HIF-2a reporter, luciferase luminescence, overnight;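 active means inhibition of the luminescence signal of 40% or more relative to plate controls, in a single-dose primary screen at 18.75 µM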
# Peg3 prom inh-2 = confirmation of Peg3 promoter inhibitors. shares compounds with Peg3 prom inh-1. HeLa PEG-Prom luciferase reporter, luminescence, overnight. inhibition, % at 20 µM. 1,300 compounds, 84% hits. AID 602417;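 active means at 20 µM dose, 40% or more inhibition averaged across four replicates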
# CF NFkB inh conf = CF NF-kB inhibition confirmation, single concentration; shares compounds with CF NFkB inh; KKLEB CF airway cells, PAF-induced NF-kB-GFP fluorescence, overnight; inhibition, % at 5 µM; 1,300 compounds, 64% hits; AID 602472; in the data active means inhibition above about 40%;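 further: stimulus PAF is a Pseudomonas aeruginosa filtrate and not platelet activating factor; plate controls were DMSO wells with stimulus for no effect and unstimulated DMSO wells for full effect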
# Mdm2-MdmX confirm = confirmation of inhibitors of human Mdm2/MdmX interaction, set 2; shares compounds with HIF-2a block; SaOS-2 split-luciferase Mdm2/MdmX complementation, luminescence; inhibition, % at 8 µM; 740 compounds, 99% hits; AID 504601;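 active means mean inhibition of the luminescence signal across two replicates at or above 26 percent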
# HIF-2a inh conf = confirmation of HIF-2a inhibitors; shares compounds with HIF-2a block; AID 651580; 786-0 RCC cells, HIF-2a luciferase reporter luminescence, overnight; 1,800 compounds, 56% hits; inhibition, % at 18.8 µM;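 active means mean inhibition across four replicates of at least 40 percent at the single tested concentration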
# HIF-1a cs = counter-screen for HIF-2a inhibitors: HIF-1a inhibition in MiaPaCa-2 cells | 1,800 compounds, 72% hits | inhibition, % at 18.8 µM | shares compounds with HIF-2a block | MiaPaCa-2 HIF-1a luciferase reporter, desferoxamine, overnight | AID 651589;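 active means mean inhibition of the reporter signal across four replicates at the single tested dose of 50% or more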
# * = called active by the depositor; . = no result given. A selection: hits, their analogues and other compounds. The true share with any hit is near 3.9%.
SMILES,KKLEB tox,Peg3 prom inh-1,TROY NFkB inh,TWEAK Fn14 block,CF NFkB inh,HIF-2a block,Peg3 prom inh-2,CF NFkB inh conf,HIF-2a inh conf,HIF-1a cs,others
CCCCNc1nc(=S)n(-c2ccccc2)c(C)c1C(C)=O,2,114*,4,11,7,51*,94*,.,-12,30,
C=CCn1c(C)cc(C(=O)COc2ccc(C)nc2[N+](=O)[O-])c1C,2,61*,13,65*,14,68*,69*,.,68*,89*,
CC1CCN(c2nc(/C=C/c3ccccc3)nc3ccccc23)CC1,2,-53,-42,-23,-13,-76,.,.,.,.,
c1ccc(-c2noc(-c3ccc4c(c3)OCO4)n2)nc1,-45,87*,85*,101*,-6,80*,81*,.,85*,87*,
CC1CC(C)CN(C(=O)CCC(=O)Nc2nnc(C(C)C)s2)C1 (stereo unspecified),-24,5,-22,-2,16,-3,.,.,.,.,
CNC(=O)COC(=O)c1ccccc1C(=O)c1ccc(Cl)c([N+](=O)[O-])c1,-40,100*,74*,101*,90*,71*,99*,112*,30,104*,
CCC1=C(CC2NCCc3ccccc32)CC2c3cc(OC)c(OC)cc3CCN2C1 (stereo unspecified),-12,61*,36,41,63*,41*,80*,72*,39,104*,
O=C(Nc1ccc(Cc2ccncc2)cc1)c1ccc([N+](=O)[O-])o1,-4,103*,-19,1,45,53*,95*,.,27,102*,
CCCC(=O)NC(c1ccccc1)c1ccc2cccnc2c1O (stereo unspecified),0,53*,12,13,-9,6,63*,.,.,.,Mdm2-MdmX confirm=80*
O=C(CN1C(=O)c2ccccc2S1(=O)=O)c1ccc2c(c1)OCCO2,-4,108*,83*,104*,6,90*,96*,.,98*,104*,Mdm2-MdmX confirm=100*
CCN1CCc2c(sc(NC(=O)c3ccc(S(=O)(=O)N4CCOCC4)cc3)c2C(=O)OC)C1,1,76*,-7,-62,-23,17,-20,.,.,.,
Cc1ccc(-c2nc(CSCC(=O)N3CCN(c4ccccn4)CC3)c(C)o2)cc1,4,8,31,38,-17,2,.,.,.,.,
COc1cccc(-c2nc(CS(=O)(=O)CC(=O)NCCCN3CC(C)CC(C)C3)c(C)o2)c1 (stereo unspecified),-1,-11,-19,-2,4,-4,.,.,.,.,
O=C(c1ccoc1)N1CCN(c2cc(-c3ccncc3)nc3cc(-c4cccc(Cl)c4)nn23)CC1,-30,19,-6,13,20,-5,.,.,.,.,
Cc1ccc2nc(NC(=O)CSCC(=O)OCC(=O)c3ccc(Br)cc3)sc2c1,0,52*,64*,74*,13,57*,65*,.,51*,86*,
O=C(CCC1CCCC1)N1CCN(S(=O)(=O)Cc2ccccc2)CC1,0,4,-10,-19,-4,8,.,.,.,.,
COc1cc(SC)ccc1C(=O)Nc1nc2ccccc2[nH]1,-96*,109*,84*,100*,38,96*,96*,.,99*,107*,
C=CCN1C(=O)C(O)(CC(=O)c2c(C)n[nH]c2C)c2cc(Br)ccc21 (stereo unspecified),14,11,1,9,-6,16,.,.,.,.,
COc1cccc(NC(=O)c2nc(S(C)(=O)=O)ncc2Cl)c1,-37,108*,53*,74*,88*,68*,98*,61*,65*,11,Mdm2-MdmX confirm=101*
CCCCNCc1nc2ccccc2c(=O)[nH]1,6,-10,-6,0,13,1,.,.,.,.,
C=CCNC(=O)c1ccc(NC(=O)C2=CSCCO2)cc1,1,-74,-7,24,7,-117,.,.,.,.,
COCCn1c(C)cc(C(=O)COc2ccc(C)nc2[N+](=O)[O-])c1C,5,66*,9,11,-19,75*,72*,.,77*,85*,
CC1C(=O)CCN(C(C)C)C1C (stereo unspecified),-4,2,10,-1,-8,12,.,.,.,.,
CN1CCN(C(=S)c2ccc([N+](=O)[O-])cc2)CC1,13,1,16,-7,4,9,.,.,.,.,
Oc1[nH]c2ccc(Br)cc2c1N=NC(=S)N1CCOCC1,0,76*,49,105*,32,68*,85*,.,.,.,Mdm2-MdmX confirm=99*
SMILES,KKLEB tox,Peg3 prom inh-1,TROY NFkB inh,TWEAK Fn14 block,CF NFkB inh,HIF-2a block,Peg3 prom inh-2,CF NFkB inh conf,HIF-2a inh conf,HIF-1a cs,others
COc1cc2c(cc1NC(=O)C(C)OC(=O)C1CC(=O)N(Cc3ccco3)C1)oc1ccccc12 (stereo unspecified),1,-179,-31,-22,2,-167,.,.,.,.,
CC(=C/c1ccccc1)/C=N/n1c(-c2ccncc2)n[nH]c1=S,-4,-1,52*,78*,76*,16,.,78*,.,.,Mdm2-MdmX confirm=89*
CCCOc1ccc(C(=O)c2ccccc2C(=O)OC2CCOC2=O)cc1OCCC (stereo unspecified),6,9,-8,-17,2,8,.,.,.,.,
CN1CCN(C(=O)CCN2C(=O)/C(=C\c3ccc(Cl)cc3)SC2=S)CC1,-3,48,-17,1,13,7,.,.,.,.,
Cc1sc2ncnc(SCC(=O)NC3CCCC3)c2c1C,-3,-3,5,5,2,-17,.,.,.,.,
COc1ccc2[nH]cc(C(=O)CCl)c2c1,-40,107*,12,57*,82*,33,97*,113*,.,.,Mdm2-MdmX confirm=102*
COC(=O)c1cn(NC(=O)c2cc([N+](=O)[O-])ccc2F)c(=O)c2ccccc12,-26,58*,9,68*,43,4,66*,.,.,.,Mdm2-MdmX confirm=95*
O=C(CSc1ccccn1)Nc1nonc1[N+](=O)[O-],-15,104*,68*,69*,88*,47*,.,1,23,-34,
O=C(CN1C(=O)c2ccccc2S1(=O)=O)c1ccc2c(c1)OCCCO2,0,99*,81*,102*,-14,93*,95*,.,99*,104*,Mdm2-MdmX confirm=96*
CCOCCCN(C(=O)c1snc(C(N)=O)c1N)C(C(=O)NCCC(C)C)c1ccc(F)cc1 (stereo unspecified),-10,31,18,-12,-7,18,.,.,.,.,
O=C(CCl)N1N=C(c2ccco2)CC1c1cccs1 (stereo unspecified),-20,90*,17,10,58*,40*,78*,27,-6,73*,

# Screening results deposited in PubChem BioAssay by Sanford-Burnham Center for Chemical Genomics.
